According to PubChem BioAssay (Tox21):
Results filed as inconclusive are left out. Where a call stands in place of a potency, no number is given. A number with no mark means an inactive call. Calls of active or inactive are those of the source. Unless noted, the call rests on the fitted dose curve; in most records, active means well fitted curve in the direction sought with a large enough effect in the repeat runs; inconclusive means weak or mixed curves; inactive means no such curve, though single readings can be large; an effect the other way counts as inactive or inconclusive.

Experiments:
[1] = qHTS RealTime-Glo MT Cell Viability Assay in HEK293 cells - 8 hour (AID 1224887); further: top concentration of the series differs between compounds; nearly all actives have a fitted effect of over 50% in size
Summary of the method: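 Nonlytic bioluminescent viability monitoring. HEK293 at 600 cells/well with reagent; 5 h settle; compound transfer by pintool; plates held at 37 C and read at set time points.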

[2] = A CellTox Green Cytotoxicity Assay to monitor cytotoxicity in HEK293 cells - 16 hour (AID 1224888); further: nearly all actives have a fitted effect of over 35% in size
Summary of the method: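 Cytotoxicity was tracked continuously in HEK293 cells by a DNA-binding dye excluded from viable cells. Compounds were transferred in DMSO 5 h after seeding; fluorescence was recorded at intervals up to 40 h.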

[3] = qHTS RealTime-Glo MT Cell Viability Assay in HepG2 cells - 0 hour (AID 1224889); further: nearly all actives have a fitted effect of over 50% in size
Summary of the method: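 Tox21 10K library screened in qHTS format on HepG2 cells carrying RealTime-Glo reagents. Compounds were added after a 5 h preincubation, and the luminescent signal from continuous culture was measured repeatedly during 40 h treatment.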

[4] = A CellTox Green Cytotoxicity Assay to monitor cytotoxicity in HepG2 cells - 8 hour (AID 1224890); further: nearly all actives have a fitted effect of over 45% in size
Summary of the method: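 Real-time, homogeneous cytotoxicity readout: dead-cell DNA staining by CellTox Green in HepG2 monolayers, fluorescence measured at timed intervals up to 40 h of continuous compound exposure.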

[5] = qHTS assay to identify small molecule antagonists of the estrogen receptor alpha (ER-alpha) signaling pathway using the BG1 cell line in the presence of 0.1 nM 17-beta-estradiol - cell viability counter screen (AID 1259241); further: nearly all actives have a fitted effect of over 40% in size
Summary of the method: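 Viability in VM7Luc4E2 cells after 22 hr compound exposure under 0.1 nM 17beta-estradiol stimulation, by CellTiter-Fluor.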

[6] = qHTS assay to identify small molecule antagonists of the androgen receptor (AR) signaling pathway using the MDA cell line in the presence of 0.5 nM R1881 - cell viability counter screen (AID 1259242); further: nearly all actives have a fitted effect of over 45% in size
Summary of the method: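 Cytotoxicity toward MDA-kb2 cells is measured by CellTiter-Fluor live-cell protease fluorescence after 16 hr compound exposure at 37C in the presence of 0.5 nM R1881 stimulator.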

[7] = target: Estrogen receptor (Homo sapiens) (UniProt P03372); experiment: qHTS assay to identify small molecule antagonists of the estrogen receptor alpha (ER-alpha) signaling pathway using the BG1 cell line in the presence of 0.1 nM 17-beta-estradiol (AID 1259244); further: nearly all actives have a fitted effect of over 50% in size
Summary of the method: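 After 5 days in hormone-depleted medium (charcoal-stripped serum, no phenol red), VM7Luc4E2 cells were seeded, incubated 24 h, then co-treated with compound and 0.1 nM (final) estradiol for 22 h before luminescence detection.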

[8] = qHTS assay to identify small molecule phospholipidosis (PLD) inducers (AID 1259344; active means well fitted curve in the direction sought with a large enough effect; an effect the other way counts as inactive or inconclusive; further: potency means the concentration at half of the fitted maximal effect)
Summary of the method: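 HepG2 cells grown on collagen I take up LipidTOX Red while exposed to compound for 24 h; after fixation they are imaged at 20x and pit metrics are extracted.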

[9] = qHTS assay to identify small molecule HDAC inhibitors (AID 1259364); further: top concentration of the series differs between compounds; nearly all actives have a fitted effect of over 45% in size
Summary of the method: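 Homogeneous cell-based luminescent assay of endogenous class I/II HDAC activity; HCT-116 cells, 2 h compound exposure, 30 min HDAC-Glo development at RT.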

Chain of Estrogen receptor (Homo sapiens) (P03372 whole entry, looked up): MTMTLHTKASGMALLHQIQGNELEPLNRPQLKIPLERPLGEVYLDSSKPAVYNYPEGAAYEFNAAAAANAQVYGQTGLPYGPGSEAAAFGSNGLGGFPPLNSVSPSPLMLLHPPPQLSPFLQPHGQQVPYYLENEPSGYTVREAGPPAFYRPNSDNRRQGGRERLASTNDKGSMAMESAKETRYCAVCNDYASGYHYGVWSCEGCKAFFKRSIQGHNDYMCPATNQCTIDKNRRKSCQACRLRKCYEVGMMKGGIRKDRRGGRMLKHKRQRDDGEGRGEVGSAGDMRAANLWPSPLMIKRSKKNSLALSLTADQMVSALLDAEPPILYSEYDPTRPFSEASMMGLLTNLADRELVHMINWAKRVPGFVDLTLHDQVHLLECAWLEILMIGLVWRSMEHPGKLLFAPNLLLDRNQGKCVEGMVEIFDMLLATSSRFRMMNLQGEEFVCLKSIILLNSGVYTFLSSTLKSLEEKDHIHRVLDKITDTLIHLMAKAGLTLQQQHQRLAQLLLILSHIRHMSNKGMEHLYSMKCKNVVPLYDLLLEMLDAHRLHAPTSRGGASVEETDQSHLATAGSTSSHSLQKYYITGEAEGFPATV

Compound: O=P(O)(O)C(O)(Cc1cccnc1)P(=O)(O)O
- outcome [1]: inactive
- Potency [2]: inactive
- Potency [3]: inactive
- Potency [4]: inactive
- outcome [5]: inactive
- outcome [6]: inactive
- outcome [7]: inactive
- Potency [8]: inactive
- Potency [9]: inactive

Compound: C[C@@H]1CC[C@@]2(OC1)O[C@H]1C[C@H]3[C@@H]4CC[C@H]5C[C@@H](O)CC[C@]5(C)[C@H]4CC(=O)[C@]3(C)[C@H]1[C@@H]2C
- activity change, negative = cytotoxicity [1]: 2.92% [at 6.97 µM]
- activity change [2]: -0.0716% [at 6.97 µM, active compounds read high]
- activity change, negative = cytotoxicity [3]: 5.89% [at 6.97 µM]
- cytotoxicity increase [4]: -0.434% [at 6.97 µM]
- activity change, negative = cytotoxicity [5]: -0.428% [at 8.39 µM]
- viability change, negative = cytotoxic [6]: 4.91% [at 8.39 µM]
- activity change, negative = inhibition [7]: 0.329% [at 8.39 µM]
- Potency [8]: inactive
- activity change, negative = inhibition [9]: 8.02% [at 8.39 µM]

Compound: C[C@@H]1NC(=O)[C@@H](N)CNC(=O)[C@H](C2CCNC(N)=N2)NC(=O)/C(=C/NC(N)=O)NC(=O)[C@H](CNC(=O)C[C@@H](N)CCCN)NC1=O (some centres undefined)
- activity change, negative = cytotoxicity [1]: 0.186% [at 0.29 µM]
- activity change [2]: 17.5% [at 0.29 µM, active compounds read high]
- activity change, negative = cytotoxicity [3]: 5.25% [at 0.29 µM]
- cytotoxicity increase [4]: -1.65% [at 0.29 µM]
- activity change, negative = cytotoxicity [5]: 6.75% [at 0.349 µM]
- viability change, negative = cytotoxic [6]: 2.87% [at 0.349 µM]
- activity change, negative = inhibition [7]: 11.8% [at 0.349 µM]
- Potency [8]: inactive
- activity change, negative = inhibition [9]: -0.0991% [at 0.349 µM]

Compound: CCCC(=O)OC
- outcome [1]: inactive
- Potency [2]: inactive
- Potency [3]: inactive
- Potency [4]: inactive
- outcome [5]: inactive
- outcome [6]: inactive
- outcome [7]: inactive
- Potency [9]: inactive

Compound: CC(=O)SC[C@@H](C)C(=O)N1CCC[C@H]1C(=O)N[C@@H](Cc1ccccc1)C(=O)O
- outcome [1]: inactive
- Potency [2]: inactive
- Potency [3]: inactive
- Potency [4]: inactive
- outcome [5]: inactive
- outcome [6]: inactive
- outcome [7]: inactive
- Potency [8]: 3.55 µM (active)

Compound: Cc1ccccc1OCC(=O)O
- outcome [1]: inactive
- Potency [2]: inactive
- Potency [3]: inactive
- Potency [4]: inactive
- outcome [5]: inactive
- outcome [6]: inactive
- outcome [7]: inactive

Compound: C=CCn1cc[n+](C)c1
- outcome [1]: inactive
- Potency [2]: inactive
- Potency [3]: inactive
- Potency [4]: inactive
- outcome [5]: inactive
- outcome [6]: inactive
- outcome [7]: inactive
- Potency [9]: inactive

Compound: CN(C)CCc1c[nH]c2ccc(CS(=O)(=O)N3CCCC3)cc12
- outcome [1]: inactive
- Potency [2]: inactive
- Potency [3]: inactive
- Potency [4]: inactive
- outcome [5]: inactive
- outcome [6]: inactive
- outcome [7]: inactive
- Potency [8]: inactive
- Potency [9]: inactive

Compound: N=C(N)S(=O)O
- outcome [1]: inactive
- Potency [2]: inactive
- Potency [3]: inactive
- Potency [4]: inactive
- outcome [5]: inactive
- outcome [6]: inactive
- outcome [7]: inactive
- Potency [9]: inactive

Compound: COc1cc(S(N)(=O)=O)cc(C(=O)O)c1OC
- outcome [1]: inactive
- Potency [2]: inactive
- Potency [3]: inactive
- Potency [4]: inactive
- outcome [5]: inactive
- outcome [6]: inactive
- outcome [7]: inactive

Compound: CCN1CCN(C(=O)N[C@@H](C(=O)N[C@@H]2C(=O)N3C(C(=O)O)=C(CSc4nnnn4C)CS[C@H]23)c2ccc(O)cc2)C(=O)C1=O
- outcome [1]: inactive
- Potency [2]: inactive
- Potency [3]: inactive
- Potency [4]: inactive
- outcome [5]: inactive
- outcome [6]: inactive
- outcome [7]: inactive
- Potency [8]: inactive
- Potency [9]: inactive

Compound: CC(C)(C)C(=O)NCCCC(=O)O
- outcome [1]: inactive
- Potency [2]: inactive
- Potency [3]: inactive
- Potency [4]: inactive
- outcome [5]: inactive
- outcome [6]: inactive
- outcome [7]: inactive
- Potency [8]: inactive
- Potency [9]: inactive

Compound: C[Si](C)(C)O[Si](O)(O)O
- outcome [1]: inactive
- Potency [2]: inactive
- Potency [3]: inactive
- Potency [4]: inactive
- outcome [5]: inactive
- outcome [6]: inactive
- outcome [7]: inactive
- Potency [9]: inactive

Compound: CC(C)C[P+](C)(CC(C)C)CC(C)C
- outcome [1]: inactive
- Potency [2]: inactive
- Potency [3]: inactive
- Potency [4]: inactive
- outcome [5]: inactive
- outcome [6]: inactive
- outcome [7]: inactive

Compound: CN(C)CCCN(C)C
- activity change, negative = cytotoxicity [1]: -0.912% [at 6.97 µM]
- activity change [2]: -1.52% [at 6.97 µM, active compounds read high]
- activity change, negative = cytotoxicity [3]: -4.9% [at 6.97 µM]
- cytotoxicity increase [4]: -9.61% [at 6.97 µM]
- activity change, negative = cytotoxicity [5]: -1.36% [at 8.39 µM]
- viability change, negative = cytotoxic [6]: 2.3% [at 8.39 µM]
- activity change, negative = inhibition [7]: -10.8% [at 8.39 µM]
- activity change, negative = inhibition [9]: 2.55% [at 8.39 µM]

Compound: CC[C@@]1(c2ccccc2)NC(=O)N(C)C1=O
- outcome [1]: inactive
- Potency [2]: inactive
- Potency [3]: inactive
- Potency [4]: inactive
- outcome [5]: inactive
- outcome [6]: inactive
- outcome [7]: inactive
- Potency [8]: inactive
- Potency [9]: inactive

Compound: O=S(=O)(O)c1ccc(Cl)cc1
- outcome [1]: inactive
- Potency [2]: inactive
- Potency [3]: inactive
- Potency [4]: inactive
- outcome [5]: inactive
- outcome [6]: inactive
- outcome [7]: inactive
- Potency [9]: inactive

Compound: NNC(=O)CCCCC(=O)NN
- outcome [1]: inactive
- Potency [2]: inactive
- Potency [3]: inactive
- Potency [4]: inactive
- outcome [5]: inactive
- outcome [6]: inactive
- outcome [7]: inactive
- Potency [9]: inactive

Compound: O=C(CCBr)N1CCN(C(=O)CCBr)CC1
- outcome [1]: inactive
- Potency [2]: inactive
- Potency [3]: inactive
- Potency [4]: inactive
- outcome [5]: inactive
- outcome [6]: inactive
- outcome [7]: inactive
- Potency [8]: inactive
- Potency [9]: inactive

Compound: COc1ccccc1N1CCN(CC(O)COc2cc(OC)c(OC)c(OC)c2)CC1 (centres undefined)
- outcome [1]: inactive
- Potency [2]: inactive
- Potency [3]: inactive
- Potency [4]: inactive
- outcome [5]: inactive
- outcome [6]: inactive
- outcome [7]: inactive
- Potency [9]: inactive

Compound: CCCCCCC(O)CO (centres undefined)
- outcome [1]: inactive
- Potency [2]: inactive
- Potency [3]: inactive
- Potency [4]: inactive
- outcome [5]: inactive
- outcome [6]: inactive
- outcome [7]: inactive
- Potency [9]: inactive

Compound: CC(=O)SCC(CC(=O)c1ccc(C)cc1)C(=O)O (centres undefined)
- outcome [1]: inactive
- Potency [2]: inactive
- Potency [3]: inactive
- Potency [4]: inactive
- outcome [5]: inactive
- outcome [6]: inactive
- outcome [7]: inactive
- Potency [8]: inactive
- Potency [9]: inactive

Compound: CN(C)CCC[C@@]1(c2ccc(F)cc2)OCc2cc(C#N)ccc21
- outcome [1]: inactive
- Potency [2]: inactive
- Potency [3]: inactive
- Potency [4]: inactive
- outcome [5]: inactive
- outcome [6]: inactive
- outcome [7]: inactive
- Potency [8]: inactive
- Potency [9]: inactive

Compound: C=CC(=O)CC
- outcome [1]: inactive
- Potency [2]: inactive
- Potency [3]: inactive
- Potency [4]: inactive
- outcome [5]: inactive
- outcome [6]: inactive
- Potency [9]: inactive

Compound: CCCCN=C(N)N=C(N)N
- outcome [1]: inactive
- Potency [2]: inactive
- Potency [3]: inactive
- Potency [4]: inactive
- outcome [5]: inactive
- outcome [6]: inactive
- Potency [8]: inactive
- Potency [9]: inactive

Compound: CCCCNCC
- outcome [1]: inactive
- Potency [2]: inactive
- Potency [3]: inactive
- Potency [4]: inactive
- outcome [5]: inactive
- outcome [6]: inactive
- outcome [7]: inactive
- Potency [9]: inactive
